Records with an inconclusive call do not appear. Unmarked numbers belong to inactive results. Calls of active or inactive are those of the source. The call rests on the fitted dose curve; in most records, active means well fitted cell-killing curve with a large enough effect; inconclusive means small, poorly fitted or top-dose-only effect; inactive means flat fitted curve, though single readings scatter. Numbered stars: 1 amine (or outer) side, 2 acyl side, 3 side chain; on linkers, the order of the positions; unused ones are H or OH. Bridge positions count the residues as written; N and C are the ends. Square brackets hold non-standard residues; d marks the D form. Peptide text beside a SMILES is read from it. ξ: configuration not given here. X1 = CCCCCCCCCC(=O)[C@H](C(=O)[*:2])[C@@H]1CNC(=O)[C@@H](N[*:1])CS1; Phe(3R-OH) = O=C([C@@H](N[*:1])[C@H](O[*:3])c1ccccc1)[*:2]; NMeTrp(4-OMe) = CN[C@@H](Cc1c[nH]c2cccc(OC)c12)C(=O)O; ξThr(3R)(O-yl) = C[C@@H](O[*:3])C(N[*:1])C(=O)[*:2]; NMeThr(3ξ) = CN[C@H](C(=O)O)C(C)O; NMeL = CN[C@@H](CC(C)C)C(=O)O; NMeV = CN[C@H](C(=O)O)C(C)C; ξIle = CC[C@H](C)C(N)C(=O)O; ξV = CC(C)C(N)C(=O)O
On the % scale 0 is the no-effect control and ±100 the full control effect; potency means the concentration at half of the fitted maximal effect.

The nature of the experiment: KB-3-1 Cancer Cell Toxicity qHTS against the NCATS CANVASS Library (AID 1347366). Further: nearly all actives have a fitted effect of over 75% in size. The note with it: KB-3-1 viability, CellTiter-Glo luminescence, 72 h; series mostly up to 46.1 µM; activity change, negative = cytotoxicity: at the top concentration; outcome: at the top concentration. An excerpt:
Natural products and their derivatives continue to be wellsprings of nascent therapeutic potential. However, many laboratories have limited resources for biological evaluation, leaving their previously isolated or synthesized compounds largely or completely untested. To address this issue, the Canvass library of natural products was assembled (https://tripod.nih.gov/canvass), in collaboration with academic and industry researchers, for quantitative high-throughput screening (qHTS) across a diverse set of cell-based and biochemical assays. The pure (>85% purity by liquid chromatography/mass spectrometry [LC/MS]) Canvass library of 346 natural products were submitted by 45 academic laboratories and companies around the world. We collected pure natural products to circumvent deconvolution and structure elucidation due to time and resource limitations. The library was formatted into 1536-well plates and evaluated in 50 qHTS (in an 11-pnt concentration series) bioassays with broad scope of disease-relevant mechanisms. The resulting data set from 50 different assays was then systematically analyzed to identify overall trends and specific natural products with interesting biological activities. Reported herein are the results of each individual qHTS and their corresponding assay protocol. […] National Center for Advancing Translational Sciences (NCATS), Rockville, MD National Institute of Health (NIH), Bethesda, Maryland
Cancer Cell Toxicity qHTS protocol 1. In a 1536 well, tissue culture treated white solid bottom plates (Corning 7494), 5 uL of KB-3-1 cell solution (final concentration of 500 cells / well) was dispensed using the Multidrop Combi dispenser (Thermo Fisher Scientific) into columns 3-48, rows 1-32. DMEM + 10% FBS + 100 U/mL penicillin / 100ug/mL streptomycin media solution was dispensed into column 1-2, row 1-32 also using the Multidrop Combi dispenser. 2. Control and Compounds were pin transferred (~23nL volume) to the assay plates via Wako Pin-tool (Wako Automation, Richmond VA) equipped with a 1536 pin head. The compounds were transferred to columns 5-48 resulting in a final concentration ranging from 0.17 nM to 103 uM. Dose response titration of Bortezomib was pin transferred into column 3, rows 1-32 (2mM; 1:2 dilution; 16 points; n = 2) resulting to a final concentration range of 0.3nM - 9.2uM. 3. The assay plates were further incubated in the at 37C, 5% CO2, 95% Rh for 72 hr. 4. After incubation, 2.5uL of CellTiter-Glo reagent (Promega) was added to the assay plates (column 1-48, rows 1-32) using the Multidrop Combi dispenser. 5. The assay plates were incubated at room temperature for 10 minutes. 6. Luminescence signal was acquired via the ViewLux plate reader (PerkinElmer) using a clear emission filter, 1 sec exposure, and 1x binning settings.
In the case of `C=C1C[C@@]23C=CC(=O)[C@@](C)(CCC(=O)Nc4c(O)ccc(C(=O)O)c4O)C2C[C@@H]1C(O)C3` (stereo not given in full), the “activity change, negative = cytotoxicity” value was 0.755%.

`O=Cc1ccc2n1C[C@@]1(C[C@H](O)[C@H](O)CO1)OC2`: the “activity change, negative = cytotoxicity” value was -6.03%.

As to `C[C@]12CC[C@]3(C1)[C@H](CC2=O)CC(OC(=O)c1ccccc1)[C@H]1[C@@](CO)(C(=O)O)CCC[C@@]13C` (stereo not given in full), the “activity change, negative = cytotoxicity” value was -17.3%.

As to `C/C1=C/[C@@H](C)[C@H](O)C/C=C/CC/C=C/C(=O)O[C@@H]1[C@H](C)C(=O)/C=C/CC1CC(=O)NC(=O)C1`, the Potency was 13.2 µM (active).

Turning to `C[C@@H]1C[C@H]2C[C@]3(CCCCN3C)[C@@H]3C[C@H]2[C@H](C1)N(C)C3`, the “activity change, negative = cytotoxicity” value was -0.41%.

Consider `O=C(O)Cc1c[nH]c2ccccc12`, for which the “activity change, negative = cytotoxicity” value is 8.22%.

Consider `COC1C(O)C(OC(N)=O)C(Oc2ccc3c(O)c(NC(=O)c4ccc(O)c(CC=C(C)C)c4)c(=O)oc3c2C)OC1(C)C` (stereo not given), for which the “activity change, negative = cytotoxicity” value was 7.04%.

As to `C=C[C@]1(C)CC[C@@H]([C@H](C)C(=O)/C=C/C(C)C)O1`, the call was inactive.

For the molecule `CC1(C)C=Cc2c(ccc3c2OC[C@@H](c2ccc(O)cc2O)C3)O1`, the “activity change, negative = cytotoxicity” value was -9.19%.

As to `C=C1C[C@@]23C=CC(=O)[C@@](C)(CCCC(C)C(=O)O)[C@@H]2C[C@@H]1CC3` (stereo not given in full), the “activity change, negative = cytotoxicity” value is 4.37%.

Turning to `C/C=C1/CC[C@@H]2c3[nH]c4ccccc4c3CCN2C1`, the “activity change, negative = cytotoxicity” value is -5.93%.

Consider `C/C1=C\CC(=O)/C=C/C=C\c2csc(n2)[C@@H](C)NC(=O)C[C@@](S)([C@@H](C)C(=O)O)CC1`, for which the “activity change, negative = cytotoxicity” value was -0.0278%.

As for `C=C(C)[C@@H]1CC[C@]2(C)CC[C@]3(C)[C@H](CC[C@@H]4[C@@]5(C)CC[C@H](O)C(C)(C)[C@@H]5CC[C@]43C)[C@@H]12`, the Potency result was “inactive”.

`CS/C=C/C(N)=O`: the “activity change, negative = cytotoxicity” value was -2.09%.

For the molecule `C=CC(C)(C)C(=O)[C@@H](C)[C@@H]1CC[C@](C)(C=C)O1`, the molecule was called inactive.

As for `COc1ccc(/C=C2\COc3cc(O)ccc3C2=O)cc1`, the “activity change, negative = cytotoxicity” value was -1.16%.

Turning to `CN1C(=O)[C@]23SS[C@@]1(C)C(=O)N2[C@H]1Nc2ccccc2[C@]1(c1c[nH]c2ccccc12)[C@@H]3O`, the Potency was 2.96 µM (active).

Take `C/C=C/c1cc(OC)c2c(c1)[C@@H](C)[C@H](c1ccc(O)c(OC)c1)O2`: the “activity change, negative = cytotoxicity” value was 0.32%.

For the molecule `COc1ccc([C@@H]2c3cc(OC)c(OC)cc3C(=O)C(C)C2C)cc1OC` (stereo not given in full), the “activity change, negative = cytotoxicity” value was 5.72%.

As to `CN1CC[C@]2(c3cccc4c3N[C@@H]3N(C)CC[C@]43[C@@]34CCN(C)[C@@H]3Nc3c([C@]56CCN(C)[C@H]5Nc5ccccc56)cccc34)c3ccccc3N[C@H]12`, the Potency was 4.69 µM (active).

In the case of `CCCCCC[C@H](CCCCC[C@@H](O)C(N)=O)OC(=O)[C@@H]1CC=CN1C(=O)c1ccccc1O`, the “activity change, negative = cytotoxicity” value is 2.9%.

On to `COc1ccc2cc(NC(=O)C3=NO[C@H]4[C@H](O)C=C[C@@H](Cl)[C@@]4(O)C3)c(=O)oc2c1OC`, for which the result was inactive.

For `Cc1cc(O)cc2oc(C[C@H](C)O)cc(=O)c12`, the result was inactive.

Consider `C=C1C(=O)C[C@H]2C[C@@H]1[C@]2(C)CCC=C(C)C`, for which the “activity change, negative = cytotoxicity” value was 2.09%.

`CC(=O)NC[C@@H]1O[C@H](CC/C=C(C)/C(C)=C/C=O)[C@H](C)C[C@H]1O`: the outcome was inactive.

`C=C[C@@]1(C)CC[C@@H]([C@H](C)C(=O)/C=C/C(C)C)O1`: the “activity change, negative = cytotoxicity” value was -7.54%.

Take `CC[C@H](C)C(NC(=O)[C@@H](NC)C(C)C)C(=O)NC1C(=O)N(C)[C@@H](C(C)O)C(=O)N[C@@H](C(C)C)C(=O)N(C)[C@@H](CC(C)C)C(=O)NC(C(C)C)C(=O)N(C)[C@@H](C(C)C)C(=O)N(C)[C@@H](Cc2c[nH]c3cccc(OC)c23)C(=O)N[C@@H](C(C)C)C(=O)N[C@@H]([C@H](O)c2ccccc2)C(=O)N[C@@H](C(C)C)C(=O)O[C@@H]1C` (stereo partly drawn) (H-[NMeV][ξIle][ξThr(3R)(O-yl)][NMeThr(3ξ)]V[NMeL][ξV][NMeV][NMeTrp(4-OMe)]V[Phe(3R-OH)]V; ester 3-C): the outcome was inactive.

For the molecule `CCCCCCCCCCCCCCCC(=O)OC/C=C(\C)CCCC(C)CC(C)C(C)C` (stereo not given), the outcome was inactive.

On to `C[C@@]12CCC[C@@](C)(C(=O)O)[C@H]1CC[C@]13C[C@H]4C[C@H](O[C@@]4(C)C1)[C@H]32`, for which the “activity change, negative = cytotoxicity” value is -2.4%.

`COc1ccc2oc3c(OC)c(OC)c(OC)c(OC)c3c(=O)c2c1`: the activity change, negative = cytotoxicity is -8.69% [at 9.19 µM].

As to `CCCCCCCCCC(=O)[C@@H]1C(=O)N[C@@H](CC(C)C)C(=O)N[C@H](C)C(=O)N2CCC[C@H]2C(=O)N[C@@H](C(C)C)C(=O)N[C@H]2CS[C@H]1CNC2=O` (cyclo(L[dA]PV[X1])), the “activity change, negative = cytotoxicity” value was 7.4%.

In the case of `CC1=CC[C@@]2(C[C@@H]1O)[C@@H](C(=O)O)CC[C@H]2C(C)C`, the outcome was inactive.

In the case of `COc1cc(O)c2c3c(c(O)cc(C)c13)C(=O)OC2`, the call was inactive.

For `CC1C(=O)C23CCC1C[C@]21O[C@@H]2C(C)(C)C=CC(=O)[C@@]23COC1=O` (stereo not given in full), the “activity change, negative = cytotoxicity” value is 9.83%.

Consider `CC(=O)O[C@H]1CC[C@@]2(C)C(CC[C@]3(C)C2CC=C2C4CC(C)(C)CC[C@]4(C)CC[C@]23C)C1(C)C` (stereo not given in full), for which the result was inactive.

Regarding `Oc1ccc([C@H]2Oc3ccc(/C=C/c4cc(O)cc(O)c4)cc3C2c2cc(O)cc(O)c2)cc1` (stereo not given in full), the “activity change, negative = cytotoxicity” value is -20.3%.

`O=C1C[C@@H](c2ccc(O)c(-c3c(O)cc(O)c4c3O[C@H](c3ccc(O)cc3)CC4=O)c2)Oc2cc(O)cc(O)c21`: the “activity change, negative = cytotoxicity” value is 0.383% [at 27.5 µM].

Consider `COc1cc(/C=C2/C(=O)N(c3ccc(O)cc3C(=O)O)[C@H](c3ccc(O)c(OC)c3)C2C(=O)Nc2ccc(O)cc2C(=O)O)ccc1O` (stereo not given in full), for which the outcome was inactive.

In the case of `CC(=O)[C@@H]1[C@@H](O)C[C@H]2[C@]3(C)CC[C@H]4C(C)(C)CCC[C@]4(CO)[C@H]3C[C@H]3OC(=O)[C@@H]1[C@@]32C`, the “activity change, negative = cytotoxicity” value was 3.64%.

As to `CC(C)(Br)[C@@H](Cl)C[C@H](Br)[C@](C)(Cl)/C=C/Br`, the “activity change, negative = cytotoxicity” value was -4.7%.

For the origin of these results see PubChem BioAssay (NCATS).
